Bioassay records deposited in PubChem BioAssay by Sanford-Burnham Center for Chemical Genomics.
SENP8 block-1: inhibitors of human SENP8 protease; AID 602440; Q96LD8; inhibition, % at 20 µM; actives 0.64% (n = 360,000); recombinant SENP8, Nedd8 substrate fluorescence; in the data active = inhibition mostly above about 40%, no sharp cut-off; inactive = mostly below about 27%
Target sequence (Q96LD8 whole entry, looked up): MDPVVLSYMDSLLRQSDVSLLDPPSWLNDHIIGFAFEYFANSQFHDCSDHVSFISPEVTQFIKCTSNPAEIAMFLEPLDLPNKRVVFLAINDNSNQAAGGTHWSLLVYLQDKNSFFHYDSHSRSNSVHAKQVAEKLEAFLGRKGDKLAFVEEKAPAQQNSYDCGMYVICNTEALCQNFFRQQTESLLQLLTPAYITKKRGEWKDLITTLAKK
SENP7 block: blocks the human protease SENP7; Q9BQF6; recombinant SENP7, Z-RLRGG-aminoluciferin luminescence, 40 min; inhibition, % at 5 µM; actives 1.5% (n = 330,000);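 active = inhibition above about 50% at the single test dose, limit read from the data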;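 note: plate controls were DMSO with enzyme for no effect and no enzyme buffer wells for full effect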
PPC-1+TRAIL kill: PPC-1 cancer cell killing with TRAIL present; AID 1443; cell killing (% activity), % at 4 µM or 5 µM; PPC-1 cells + TRAIL, ATPLite viability luminescence; actives 0.41% (n = 220,000);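 active = cell killing above 50% in the first pass at 4 µM, then a duplicate retest at 5 µM averaging 50% or more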;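 note: plate controls were cells with TRAIL plus DMSO for no effect and medium-only wells lacking cells for full effect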
SENP6 block: inhibitors of human SENP6 protease; inhibition, % at 10 µM; Q9GZR1; Recombinant SENP6 catalytic domain, aminoluciferin luminescence; actives 1.8% (n = 330,000);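 active = inhibition above about 50% at the single tested dose, limit read from the data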;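 note: plate controls were DMSO wells with enzyme for no effect and DMSO wells lacking enzyme for full effect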
C8 TRAIL sens: sensitizes caspase-8 expressing cells to TRAIL; actives 1% (n = 360,000); inhibition (viability loss, TRAIL sensitization), % at 10 µM; AID 624354; NB7+C8 cells + TRAIL, ATPlite viability luminescence;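 active = compounds causing at least 50% loss of cell viability in the single-dose screen, relative to plate controls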
SENP8 block-2: inhibitors of human SENP8 protease. AID 2540. actives 1.2% (n = 330,000). purified SENP8, Z-RLRGG-aminoluciferin cleavage, luminescence. inhibition, % at 10 µM; in the data active = inhibition above about 50%
PPC1 cytotox: kills PPC-1 cells. shares compounds with PPC-1+TRAIL kill. PPC-1 viability, ATPlite luminescence, overnight. actives 50% (n = 1,200). cytotoxicity, % at 5 µM;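 active = reconfirmed compounds whose average cytotoxicity reaches 50% or more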;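 note: 0% = DMSO-treated cells and 100% = wells holding medium but no cells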
SENP8 conf: human SENP8 inhibition, confirmed; shares compounds with SENP7 block; Recombinant SENP8, Z-RLRGG-aminoluciferin luminescence, 60 min; inhibition, % at 12.5 µM; actives 40% (n = 6,200);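 active = mean inhibition across replicates above about 50%, limit read from the data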
SENP6 confirm: confirmation of human SENP6 protease inhibitors; shares compounds with SENP7 block; recombinant SENP6, Z-RLRGG-aminoluciferin luminescence; inhibition, % at 12.5 µM; actives 58% (n = 6,200); AID 488915
SENP7 confirm: confirmation of human SENP7 protease inhibitors; actives 69% (n = 6,200); shares compounds with SENP7 block; inhibition, % at 12.5 µM; recombinant SENP7, Z-RLRGG-aminoluciferin luminescence, 40 min
Casp3 select: selectivity test for SENP inhibitors: human caspase-3 inhibition; shares compounds with SENP7 block; purified caspase-3, Z-DEVD-aminoluciferin luminescence, 60 min; inhibition, % at 12.5 µM; actives 60% (n = 6,200);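 active = mean inhibition above about 50%, limit read from the data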;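 note: plate controls were enzyme with DMSO for no effect and wells without caspase-3 for full effect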
Target sequence (P42574 28-227 limits assumed): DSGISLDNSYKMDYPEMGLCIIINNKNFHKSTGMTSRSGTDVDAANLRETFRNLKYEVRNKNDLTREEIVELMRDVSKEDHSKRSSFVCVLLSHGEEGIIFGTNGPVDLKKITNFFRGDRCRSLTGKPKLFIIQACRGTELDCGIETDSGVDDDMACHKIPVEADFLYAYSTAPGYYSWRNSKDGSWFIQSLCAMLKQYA
Luc interf: counter-screen for SENP inhibitors: luminescence interference | shares compounds with SENP7 block | Pre-incubated SENP8/Z-RLRGG-aminoluciferin, luciferase luminescence interference | inhibition, % at 12.5 µM | actives 39% (n = 6,200) | AID 488919;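 active = mean inhibition above about 50% when retested at one dose, limit read from the data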;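 note: plate controls were DMSO wells with completed reaction for no effect and substrate without enzyme for full effect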
Active calls of the source: *; i = inactive; nt = no result given. Compounds with a hit are over-represented: about 3% of the library has one in this group of screens.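 Rule for the calls, unless noted: active = mean inhibition above about 50% in the one-dose retest (limit read from the data); inactive = the rest.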

SMILES | SENP8 block-1 | SENP7 block | PPC-1+TRAIL kill | SENP6 block | C8 TRAIL sens | SENP8 block-2 | PPC1 cytotox | SENP8 conf | SENP6 confirm | SENP7 confirm | Casp3 select | Luc interf
CCCCC(=O)Nc1ccccc1Oc1ccccc1 | 10 | 6 | -6 | -8 | -3 | 5 | -14 | nt | nt | nt | nt | nt
O=C(COC(=O)c1ccc(F)cc1Cl)NC(=O)NC1CCCC1 | 3 | -12 | nt | -22 | 7 | -19 | nt | nt | nt | nt | nt | nt
O=C(/C=C\Nc1ccc2c(c1)OCO2)c1cccs1 | -2 | -4 | 82* | -14 | 78* | 94* | 82* | -7 | 100* | 104* | 98* | 35
O=C1/C(=C/c2ccncc2)CCc2ccccc21 | -5 | 1 | 20 | 50 | 21 | 7 | nt | nt | nt | nt | nt | nt
Nc1nn2cc(-c3ccccc3)nc2c2ccccc12 | -403 | 69* | 47 | 33 | 56* | 56* | 51* | 78* | 76* | 91* | 73* | 74*
Fc1ccc(NC(=S)Nc2cccc3cnccc23)cc1 | -100 | 77* | 4 | 98* | -2 | 89* | -3 | -1 | 17 | 2 | -2 | -3
COc1ccc(Br)cc1-c1noc(-c2ccccc2F)n1 | 21 | 6 | 11 | -23 | 7 | -12 | nt | nt | nt | nt | nt | nt
CCOc1cc(S(=O)(=O)NCc2ccccc2)ccc1F | 15 | 13 | 6 | -4 | -8 | 7 | -5 | nt | nt | nt | nt | nt
Cc1occc1C(=O)O/N=C(\N)c1ccccc1 | 11 | 93* | 57* | 94* | 70* | 91* | 55* | 94* | 95* | 102* | 98* | 94*
Cc1ccc2nc(-c3ccccc3)cn2c1 | -404 | 99* | 90* | 99* | 90* | 95* | 88* | 99* | 100* | 103* | 99* | 98*
CCOC(=O)C1CCCN(C(=O)COc2ccc(C(C)(C)C)cc2)CC1 (stereo unspecified) | 22 | nt | nt | nt | -1 | nt | nt | nt | nt | nt | nt | nt
O=C1C(c2ccnc3ccccc23)=C(O)c2ccccc21 | 62* | 97* | 84* | 64* | 89* | 39 | 86* | 86* | 86* | 97* | 94* | 88*
C=CCOc1ccc(/C=C/C(=O)N2CCCN(S(=O)(=O)c3c(C)noc3C)CC2)cc1 | 5 | 2 | nt | -13 | 6 | -13 | nt | nt | nt | nt | nt | nt
Cc1c(Cl)ccc2c(C(=O)O)cc(-c3ccccc3)nc12 | 16 | 7 | 16 | -5 | 35 | -2 | 23 | nt | nt | nt | nt | nt
Cc1ccc2c(c1)nnn2C1CCN(CC(=O)N2CCN(c3ccc(F)cc3)CC2)CC1 | 10 | 64* | -18 | -9 | -2 | 3 | nt | 8 | 7 | 2 | 0 | 5
CCn1c(C)nc2cc(-c3nc4n(n3)Cc3ccccc3-4)ccc21 | -6 | 100* | 94* | 96* | 96* | 96* | 94* | 99* | 100* | 103* | 99* | 86*
CS(=O)(=O)c1ccc(C(=O)Nc2nc(-c3ccco3)c(-c3ccco3)s2)cc1 | -4 | -13 | nt | -65 | 1 | 4 | nt | nt | nt | nt | nt | nt
COc1ccc(-c2cc(=O)c3c(O)c(OC)c(O)cc3o2)cc1 | 6 | 87* | 64* | 84* | 70* | 83* | 64* | 90* | 90* | 99* | 89* | 55*
CCOc1ccc(C)cc1S(=O)(=O)Nc1ccc(Cl)cn1 | 9 | 11 | 17 | -2 | -13 | 8 | nt | nt | nt | nt | nt | nt
